The source of these data is PubChem BioAssay (NCATS).

Experiment [1] in a line: qHTS of pediatric cancer cell lines to identify multiple opportunities for drug repurposing: Confirmatory screen for Saos-2 cells (AID 1347127). Note: nearly all actives have a fitted effect of over 60% in size. To be noted: Saos-2 osteosarcoma cell viability; series mostly up to 45.9 µM. The method in brief:
(§1)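 Viability after 48 h compound treatment at 37C, 500-1,000 cells/well, read as ATP luminescence with CellTiter-Glo. Primary screens used 11-point (MIPE, 0.78 nM-46 µM) or 8-point (NPC, 0.59 nM-46 µM) final concentrations; follow-up screens used 11-point dilutions.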
In general terms: Quantitative high-throughput screening tests each substance at several concentrations.

Experiment [2] can be described thus: qHTS of pediatric cancer cell lines to identify multiple opportunities for drug repurposing: Confirmatory screen for OHS-50 cells (AID 1347128).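 Note: compound exposure lasted 48 h at 37 degrees C; nearly all actives have a fitted effect of over 55% in size.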 To be noted: OHS-50 osteosarcoma cells viability; series mostly up to 45.9 µM. The method in brief: as §1
Experiment [3] can be described thus: qHTS of pediatric cancer cell lines to identify multiple opportunities for drug repurposing: Confirmatory screen for SK-N-SH cells (AID 1347129).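 Note: cells exposed to compound for 48 h before viability read; nearly all actives have a fitted effect of over 60% in size.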 Particulars: SK-N-SH neuroblastoma cell viability; series mostly up to 46.1 µM. An outline of the steps:
as §1

Experiment [4] deals with Zika virus NS2B-NS3 protease. The experiment in a line: Primary screen GU AMC qHTS for Zika virus inhibitors (AID 1347154). Note: nearly all actives have a fitted effect of over 70% in size. To be noted: Zika NS2B-NS3 unlinked protease, AMC fluorogenic substrate; series mostly up to 54.1 µM. An outline of the steps: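 Unlinked Zika NS2B hydrophilic domain–NS3 protease complex at 25 nM in 10 mM Tris-HCl pH 8.0, 0.01% Tween 20, with an AMC peptide substrate. Fluorescence change (340/450 nm) over 15 min at room temperature, normalized to controls, fitted to 4-parameter Hill.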

Experiment [5] deals with Zika virus NS2B-NS3 protease (unlinked complex). Briefly: Primary screen GU Rhodamine qHTS for Zika virus inhibitors: Unlinked NS2B-NS3 protease assay (AID 1347159). Note: nearly all actives have a fitted effect of over 60% in size. To be noted: Recombinant ZIKV NS2B-NS3 protease, Rhodamine110 substrate fluorescence; series mostly up to 107 µM. An outline of the steps: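 Unlinked NS2B/NS3, 25 nM; Rhod110 peptide, 1.5 microM; compounds, up to 114 microM. Reaction run 15 min at RT in 10 mM Tris-HCl pH 8.0, 0.01% Tween 20; kinetic fluorescence change fitted with a 4-parameter Hill model.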

The target of a further experiment is Furin (Homo sapiens) (UniProt P09958). The experiment in a line: Furin counterscreen qHTS for Zika virus inhibitors (AID 1347149). Note: nearly all actives have a fitted effect of over 70% in size. To be noted: furin enzymatic counterscreen, fluorogenic substrate; series mostly up to 114 µM. The method in brief:
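Counterscreen measures cleavage of 2 microM BOC-RVRR-AMC, below its ~15 microM Km, by 5 nM full-length human furin at pH 7.0 after a 15-min compound preincubation. Inhibition derives from the 15-min fluorescence increase at 37C.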
(In general: Counterscreens check selectivity or assay interference.)

Experiment [6] in a line: Confirmatory screen GU Rhodamine qHTS for Zika virus inhibitors qHTS (AID 1347157). Note: nearly all actives have a fitted effect of over 70% in size. To be noted: purified enzyme assay, Rhodamine110 substrate fluorescence, 15 min; series mostly up to 114 µM. The method in brief: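 Buffer 10 mM Tris-HCl pH 8.0, 0.01% Tween 20. Unlinked protease 25 nM; compound preincubation 15 min, RT, protected from light. Substrate Rhod110, 1.5 microM; ~15% conversion in 15 min.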

Results filed as inconclusive are left out. Calls of active or inactive are those of the source. Calls come from the whole dose curve; as a rule, active = well fitted curve in the direction sought with a large enough effect; inconclusive = small, poorly fitted or top-dose-only effect, or another doubt; inactive = no such curve, though single readings can be large; an effect the other way counts as inactive or inconclusive.
Potency is the fitted concentration of half-maximal effect.

Furin (Homo sapiens), sequence (P09958 whole entry, looked up): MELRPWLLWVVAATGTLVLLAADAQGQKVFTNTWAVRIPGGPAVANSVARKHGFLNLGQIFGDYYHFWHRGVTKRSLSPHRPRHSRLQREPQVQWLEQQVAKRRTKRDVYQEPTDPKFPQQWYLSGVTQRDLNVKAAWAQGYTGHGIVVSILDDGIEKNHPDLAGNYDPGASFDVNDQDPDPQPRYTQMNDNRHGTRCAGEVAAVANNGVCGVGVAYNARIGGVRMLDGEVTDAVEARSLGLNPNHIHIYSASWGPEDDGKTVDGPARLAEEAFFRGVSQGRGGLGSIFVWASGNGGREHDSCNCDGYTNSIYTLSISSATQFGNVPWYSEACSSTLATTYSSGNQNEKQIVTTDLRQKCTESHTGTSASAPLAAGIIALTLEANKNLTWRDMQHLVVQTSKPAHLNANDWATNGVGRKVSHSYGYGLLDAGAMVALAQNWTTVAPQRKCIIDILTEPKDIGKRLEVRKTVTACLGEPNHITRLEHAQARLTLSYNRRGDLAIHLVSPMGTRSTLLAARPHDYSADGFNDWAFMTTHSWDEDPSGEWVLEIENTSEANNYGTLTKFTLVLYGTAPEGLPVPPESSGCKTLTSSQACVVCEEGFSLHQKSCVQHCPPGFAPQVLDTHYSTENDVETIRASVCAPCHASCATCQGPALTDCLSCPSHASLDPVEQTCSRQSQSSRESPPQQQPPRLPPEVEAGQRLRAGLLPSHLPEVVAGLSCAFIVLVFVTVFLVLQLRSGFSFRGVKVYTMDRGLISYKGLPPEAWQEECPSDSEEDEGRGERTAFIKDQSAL

Turning to `O=C(Nc1cn[nH]c1-c1nc2ccc(CN3CCOCC3)cc2[nH]1)NC1CC1`, the Potency result in experiment [1], in experiment [2], in experiment [3], in experiment [4] and in experiment [5] was “inactive” throughout.
On to `CN1CC[C@@H](c2c(O)cc(O)c3c(=O)cc(-c4ccccc4Cl)oc23)[C@@H](O)C1`, for which the Potency is 522 nM (active) in experiment [1] and 414 nM (active) in experiment [2]. Further, the Potency result in experiment [4] was “inactive”.
`COCCn1c2c([n+](Cc3cnccn3)c1C)C(=O)c1ccccc1C2=O`: the Potency in experiment [1] is 7.4 nM (active); in experiment [2], 5.2 nM (active); in experiment [3], 235 nM (active). Moreover, the Potency result in experiment [4] was “inactive”.
As to `NC(=O)Nc1cc(-c2cccc(F)c2)sc1C(=O)N[C@H]1CCCNC1`, the Potency is 1650 nM (active) in experiment [1], 737 nM (active) in experiment [2] and 3720 nM (active) in experiment [3]. For the same compound, the Potency entry in experiment [5] is “inactive”.
In the case of `O=C(Nc1cc(C(F)(F)F)cc(C(F)(F)F)c1)c1cc(Cl)ccc1O`, the Potency is 1650 nM (active) in experiment [1]; 928 nM (active) in experiment [2]; 3720 nM (active) in experiment [3]; 55500 nM (active) with Furin (Homo sapiens); 4940 nM (active) in experiment [6]; 2820 nM (active) in experiment [5]. In experiment [4], the Potency entry was “inactive”.
Regarding `CC(C)c1nn(-c2c(Cl)cccc2Cl)c2nc(Cc3ccc(OCCO)cc3)[nH]c(=O)c12`, the Potency in experiment [1] is 82.7 nM (active); in experiment [2], 104 nM (active); in experiment [3], 118 nM (active). For the same compound, the Potency result in experiment [4] and in experiment [5] was “inactive” in each case.
For the compound `CC1(C)O[C@@H]2C[C@@H]3[C@H]4C[C@@H](F)C5=CC(=O)C=C[C@]5(C)[C@@]4(F)[C@@H](O)C[C@]3(C)[C@]2(C(=O)CO)O1`, the Potency is 117 nM (active) in experiment [1] and 82.7 nM (active) in experiment [2]. The Potency entry in experiment [4] was “inactive”.
Take `C#Cc1cccc(Nc2ncnc3cc(OC)c(OCCCCCCC(=O)NO)cc23)c1`: the figures for the Potency in experiment [1], in experiment [2] and in experiment [3] were 1350 nM (active), 2400 nM (active) and 2410 nM (active), respectively.
On to `CCS(=O)(=O)c1cccc(-c2cc(C(=O)NC3CCN(C)CC3)c(C)c3[nH]c4ncc(C)cc4c23)c1`, for which the Potency in experiment [1] is 1040 nM (active); in experiment [2], 1850 nM (active); in experiment [3], 2090 nM (active); in the experiment with Furin (Homo sapiens), 24100 nM (active); in experiment [4] it was 24100 nM (active). Further, in experiment [5], the Potency result was “inactive”.
